# Test results from PubChem BioAssay (NCATS).
# Inconclusive results are not listed. Activity calls are given as the source filed them. Unless noted, calls follow the shape of the dose curve; as a rule, active = well fitted curve in the direction sought with a large enough effect; inconclusive = small, poorly fitted or top-dose-only effect, or another doubt; inactive = no such curve, though single readings can be large; an effect the other way counts as inactive or inconclusive.
# Assays:
# [1] = AP1 Signaling Pathway (AID 357; active = well fitted curve in either direction with a large enough effect, not every such curve was filed as active;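 also: ME-180 reporter cells stimulated with EGF at its EC50 level; % is scaled to controls: 0 for no effect and ±100 for the full control effect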); details: ME-180 AP-1-bla reporter, EGF-induced, beta-lactamase ratio, 5 h; at 7.69 µM (top of the series) unless noted
# Method in brief: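 AP-1-bla ME-180 cells, Opti-MEM + 0.5% dialyzed FBS, plated overnight 37 °C. Cpd titration + EC50 EGF, 5 h 37 °C. CCF4 2.5 h RT; ex 405, em 460/530 ratio → %activity, AC50.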
# [2] = target: Cytochrome P450 1A2 (Homo sapiens) (UniProt P05177); assay: p450-cyp1a2 (AID 410; calls by dose curve; also: potency is read from the fitted curve at half-maximal effect)
# Method in brief: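 Luminescent demethylation readout: Luciferin-ME (100uM, equal to Km) turned over by 20nM CYP1A2 for 60 min at room temperature after NADPH regeneration addition, following 10 min compound preincubation. Normalization used 57 uM furafylline as full inhibition.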
# [3] = NFAT Signaling Pathway (AID 444; active = well fitted curve in either direction with a large enough effect, not every such curve was filed as active;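 also: carbachol stimulus at about its EC50 of 1 µM final; % is scaled to controls: 0 for no effect and ±100 for the full control effect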); details: Jurkat NFAT-bla M1, carbachol, beta-lactamase ratio, 5 h; at 7.69 µM (top of the series) unless noted
# Method in brief: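 Jurkat cells with NFAT-driven β-lactamase reporter and co-expressed M1 receptor, stimulated with carbachol (final 1 uM, ~EC50), compound titration, 5 h at 37 °C. CCF4 loaded 1 h at RT; 460/530 nm ratio gave %activity and AC50.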
# [4] = target: Glucocorticoid receptor (Homo sapiens) (UniProt P04150); assay: GR-EFC Redistribution (AID 451; calls by dose curve; also: potency is read from the fitted curve at half-maximal effect); details: CHO-K1 GR-EFC translocation, beta-gal luminescence, 2 h
# Method in brief: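 CHO-K1 cells expressing nuclear EA and GR-ED fragments of b-gal; compounds titrated up to 46 uM final, 2 h at 37 C. GR nuclear translocation read as complemented b-gal luminescence after 1 h RT detection.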
# [5] = target: Mitogen-activated protein kinase 10 (Mus musculus) (UniProt Q61831); assay: JNK3 AlphaScreen Assay (AID 530; active = well fitted curve in either direction with a large enough effect, not every such curve was filed as active;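 also: kinase came from lysate of stimulated human HepG2 cells; signal reports phosphorylation of biotinylated GST-cJun 1-79 at Ser73 with 10 µM ATP; % is scaled to controls: 0 for no effect and ±100 for the full control effect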)
# Method in brief: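 Activity was read by AlphaScreen after JNK3-containing HepG2 lysate (cytokine pre-activated) phosphorylated biotinylated GST-cJun with 10 uM ATP at room temperature. Phospho-Ser73 cJun antibody with Protein-A acceptor beads provided detection.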
# [6] = target: 3',5'-cyclic-AMP phosphodiesterase 4B (Homo sapiens) (UniProt Q07343); assay: qHTS Assay for Inhibitors of PDE-IV (AID 607; active = well fitted activation curve with a large enough effect in the main read-out, with a control signal flat, not every such curve was filed as active; also: % of control where 0% means no effect)
# Method in brief: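 Cell-based read-out of cAMP via a modified cyclic nucleotide-gated channel and membrane potential dye (535/590 nm) in HEK293 cells expressing PDE4 endogenously. Compounds tested up to 22.9 uM final; 100 uM RO 20-1724 reference.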
# [7] = target: Cytochrome P450 3A4 (Homo sapiens) (UniProt P08684); assay: qHTS Assay for Activators of Cytochrome P450 3A4 (AID 885); also: nearly all actives have a fitted effect of over 65% in size
# Method in brief: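 Luminescent readout of luciferin formed from 25 uM Luciferin-PPXE (KM level) by 20 nM CYP3A4 in 200 mM KPO4, with 60 min NADPH-driven reaction at room temperature after 10 min compound exposure. Ketoconazole (57 uM) defined 100% inhibition.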
# [8] = qHTS Assay for Lipid Storage Modulators (AID 1519; calls by dose curve); details: Drosophila S3 cells, BODIPY lipid droplet/cell ratio, laser cytometry, cells loaded with oleic acid; for activity change, negative = inhibition: at 57.5 µM (top of the series)
# Method in brief: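 Cells seeded at 5,000 per well were treated with compounds over a concentration series and loaded with oleic acid (400 uM, as added). Lipid droplet fluorescence (488 nm excitation, 500-530 nm channel) was read by laser-scanning cytometry and normalized to 20 uM Triacsin C.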
# [9] = target: Dual specificity protein kinase CLK4 (Homo sapiens) (UniProt Q9HAZ1); assay: qHTS Assay for Inhibitors of CDC-like Kinase 4 (ADP-FP Assay) (AID 1795);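 also: recombinant human CLK4 phosphorylating RS repeat peptide at 1 µM ATP; % is scaled to controls: 0 for no effect and ±100 for the full control effect; nearly all actives have a fitted effect of over 60% in size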
# Method in brief: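 Recombinant Clk4 (6.25 nM) phosphorylated 100 uM RS repeat peptide with 1 uM ATP in 25 mM Tris pH 7.5, 10 mM MgCl2, 0.5 mM EGTA, 2.5 mM DTT, 0.01% Triton X-100 for 1 h. ADP was detected by Transcreener ADP2 competitive fluorescence polarization after 30 min at room temperature.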
# [10] = target: Ubiquitin carboxyl-terminal hydrolase 1 (Homo sapiens) (UniProt O94782); assay: Inhibitors of USP1/UAF1: Pilot qHTS (AID 504865); also: nearly all actives have a fitted effect of over 35% in size; also: potency is read from the fitted curve at half-maximal effect
# Method in brief: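 USP1/UAF1 complex at 1 nM preincubated 15 min at room temperature with compound, then Ub-Rho substrate added at 150 nM final. Fluorescence (480/540 nm) read kinetically in 50 mM HEPES pH 7.8, 0.5 mM EDTA, 1 mM TCEP, 0.1 mg/ml BSA, 0.01% Tween-20.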
# [11] = Primary qHTS for small molecule stabilizers of the endoplasmic reticulum resident proteome: Secreted ER Calcium Modulated Protein (SERCaMP) assay (AID 1508630); also: % is scaled to controls: 0 for no effect and ±100 for the full control effect
# Method in brief: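 The SH-SY5Y reporter protocol was run at 3 concentrations up to 38.3 uM (primary) or 11 concentrations (follow-up): 16 h compound, 100 nM thapsigargin for 4 h, then extracellular luciferase luminescence.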
# [12] = target: Lysosomal acid glucosylceramidase (Homo sapiens) (UniProt P04062); assay: Glucocerebrosidase-p2 (AID 348; in the data active = potency below about 10 µM; also: potency is read from the fitted curve at half-maximal effect); details: purified GBA, blue fluorogenic substrate, 40 min
# Method in brief: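 Normal human glucocerebrosidase (0.2 nM) with blue fluorogenic substrate (80 uM final) in citrate/phosphate pH 5.9 with 10mM sodium taurocholate, 0.01% tween-20; 40 min RT, NaOH/glycine stop; fluorescence Ex 365/Em 440; AC50 from a titration from 0.6 nM upwards.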
# [13] = Stat Signaling Pathway (AID 446; active = well fitted curve in either direction with a large enough effect, not every such curve was filed as active); details: ME-180 (cervical carcinoma) SIE beta-lactamase reporter, IL-6 stimulated, 5 h; at 7.69 µM (top of the series) unless noted
# Method in brief: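 FRET read-out (405 nm excitation, 460/530 nm emission) of a beta-lactamase reporter under a STAT-inducible element in ME-180 cervical carcinoma cells. Cells with compound receive 40 pM IL-6 for 5 h. Values are normalised to AC90 stimulation and AC90 JAK-inhibitor controls.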
# [14] = target: Glucocorticoid receptor (Homo sapiens) (UniProt P04150); assay: GR-GFP Redistribution (AID 450;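 active = compounds whose dose series gives a full or clear partial fitted curve of increased nuclear translocation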; also: potency is read from the fitted curve at half-maximal effect); details: U2OS GR-GFP nuclear translocation, laser cytometry, 2 h
# [15] = target: Cytochrome P450 3A4 (Homo sapiens) (UniProt P08684); assay: qHTS Assay for Inhibitors and Substrates of Cytochrome P450 3A4 (AID 884); also: potency is read from the fitted curve at half-maximal effect; nearly all actives have a fitted effect of over 50% in size
# Method in brief: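 Luminescent readout of luciferin produced by CYP3A4 (20 nM) dealkylation of Luciferin-PPXE, 25 uM (its KM). NADPH-driven reaction ran 60 min at RT after 10 min compound preincubation; data scaled to 57 uM ketoconazole as 100% inhibition.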
# [16] = target: Cytochrome P450 2C19 (Homo sapiens) (UniProt P33261); assay: qHTS Assay for Inhibitors and Substrates of Cytochrome P450 2C19 (AID 899); also: potency is read from the fitted curve at half-maximal effect; nearly all actives have a fitted effect of over 60% in size
# Method in brief: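 5 nM human CYP2C19 with 10uM Luciferin-H EGE (at KM) in 50mM KPO4, compound preincubated 10 min at 37C, then NADPH regeneration for 60 min at 37C. Luciferin read by luminescence after detection reagent; normalized to 57uM ketoconazole as full inhibition.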
# [17] = measured here: cell count channel max response
# [18] = measured here: lipid channel max response
# Sequence of Glucocorticoid receptor (Homo sapiens) (P04150 whole entry, looked up, the tested form may be a part): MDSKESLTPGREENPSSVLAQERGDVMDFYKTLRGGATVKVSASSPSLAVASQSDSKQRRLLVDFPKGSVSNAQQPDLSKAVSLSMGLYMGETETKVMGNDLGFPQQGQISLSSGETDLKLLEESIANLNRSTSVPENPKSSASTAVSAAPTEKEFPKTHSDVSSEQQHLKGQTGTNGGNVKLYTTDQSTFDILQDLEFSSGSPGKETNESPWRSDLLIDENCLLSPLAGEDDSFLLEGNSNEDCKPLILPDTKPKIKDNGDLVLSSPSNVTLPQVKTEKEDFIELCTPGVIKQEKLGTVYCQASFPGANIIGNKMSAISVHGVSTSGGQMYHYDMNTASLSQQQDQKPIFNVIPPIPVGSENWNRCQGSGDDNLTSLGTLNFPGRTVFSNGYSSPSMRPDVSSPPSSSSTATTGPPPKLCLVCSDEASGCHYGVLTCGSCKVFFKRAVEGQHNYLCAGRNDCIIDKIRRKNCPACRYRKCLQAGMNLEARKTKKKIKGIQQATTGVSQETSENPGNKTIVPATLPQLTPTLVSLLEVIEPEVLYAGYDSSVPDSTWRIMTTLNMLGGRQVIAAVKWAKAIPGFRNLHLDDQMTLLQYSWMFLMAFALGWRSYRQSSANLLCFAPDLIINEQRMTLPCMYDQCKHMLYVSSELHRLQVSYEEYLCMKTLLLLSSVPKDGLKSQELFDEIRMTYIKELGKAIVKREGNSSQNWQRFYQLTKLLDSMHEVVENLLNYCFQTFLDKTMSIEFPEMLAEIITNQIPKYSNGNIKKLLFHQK
# Sequence of Ubiquitin carboxyl-terminal hydrolase 1 (Homo sapiens) (O94782 whole entry, looked up): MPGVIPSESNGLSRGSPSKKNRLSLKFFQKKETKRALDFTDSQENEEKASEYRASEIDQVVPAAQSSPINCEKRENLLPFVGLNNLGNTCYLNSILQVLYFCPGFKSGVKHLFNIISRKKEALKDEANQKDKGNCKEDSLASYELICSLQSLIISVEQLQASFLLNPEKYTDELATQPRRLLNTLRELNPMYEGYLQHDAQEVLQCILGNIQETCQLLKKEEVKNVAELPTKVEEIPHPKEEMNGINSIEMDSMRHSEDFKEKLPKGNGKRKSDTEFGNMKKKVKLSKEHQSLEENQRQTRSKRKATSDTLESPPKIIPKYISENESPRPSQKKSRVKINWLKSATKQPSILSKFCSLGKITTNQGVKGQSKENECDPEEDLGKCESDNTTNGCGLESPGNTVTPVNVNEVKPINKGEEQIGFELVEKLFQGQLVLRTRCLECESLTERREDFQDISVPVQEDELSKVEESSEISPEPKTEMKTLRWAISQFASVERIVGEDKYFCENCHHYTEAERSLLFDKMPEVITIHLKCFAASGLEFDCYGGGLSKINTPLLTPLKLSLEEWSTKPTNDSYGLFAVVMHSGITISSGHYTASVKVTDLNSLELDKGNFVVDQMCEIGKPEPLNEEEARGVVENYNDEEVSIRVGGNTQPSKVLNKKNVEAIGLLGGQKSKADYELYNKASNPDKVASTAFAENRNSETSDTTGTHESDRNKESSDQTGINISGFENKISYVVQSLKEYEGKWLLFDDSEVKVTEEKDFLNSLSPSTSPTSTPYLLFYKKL
# Sequence of Cytochrome P450 1A2 (Homo sapiens) (P05177 whole entry, looked up): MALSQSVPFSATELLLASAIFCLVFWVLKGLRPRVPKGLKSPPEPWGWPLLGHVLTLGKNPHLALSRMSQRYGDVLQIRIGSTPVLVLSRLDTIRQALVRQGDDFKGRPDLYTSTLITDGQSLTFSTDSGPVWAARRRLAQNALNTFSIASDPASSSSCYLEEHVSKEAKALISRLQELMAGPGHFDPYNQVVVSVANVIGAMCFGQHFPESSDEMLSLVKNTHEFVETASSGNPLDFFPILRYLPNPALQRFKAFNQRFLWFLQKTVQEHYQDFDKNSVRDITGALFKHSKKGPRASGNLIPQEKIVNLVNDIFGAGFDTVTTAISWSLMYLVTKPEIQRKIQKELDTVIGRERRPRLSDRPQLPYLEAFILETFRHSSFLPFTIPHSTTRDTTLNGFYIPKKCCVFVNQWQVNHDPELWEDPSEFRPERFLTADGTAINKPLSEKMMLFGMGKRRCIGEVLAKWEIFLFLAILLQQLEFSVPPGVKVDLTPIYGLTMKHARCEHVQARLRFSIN
# Sequence of Cytochrome P450 3A4 (Homo sapiens) (P08684 whole entry, looked up): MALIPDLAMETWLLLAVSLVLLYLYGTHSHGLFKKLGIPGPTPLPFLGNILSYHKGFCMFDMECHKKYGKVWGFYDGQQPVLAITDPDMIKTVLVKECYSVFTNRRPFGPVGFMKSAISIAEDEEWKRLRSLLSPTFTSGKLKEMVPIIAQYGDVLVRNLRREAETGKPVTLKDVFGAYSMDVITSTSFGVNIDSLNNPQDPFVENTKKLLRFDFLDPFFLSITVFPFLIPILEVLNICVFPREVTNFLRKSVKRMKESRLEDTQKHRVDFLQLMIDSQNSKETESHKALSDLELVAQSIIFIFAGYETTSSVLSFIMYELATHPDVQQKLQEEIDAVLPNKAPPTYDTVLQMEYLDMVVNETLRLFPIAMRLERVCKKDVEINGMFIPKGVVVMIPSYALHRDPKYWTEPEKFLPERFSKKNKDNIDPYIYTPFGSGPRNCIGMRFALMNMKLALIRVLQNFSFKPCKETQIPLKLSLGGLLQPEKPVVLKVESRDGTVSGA
# Sequence of 3',5'-cyclic-AMP phosphodiesterase 4B (Homo sapiens) (Q07343 whole entry, looked up): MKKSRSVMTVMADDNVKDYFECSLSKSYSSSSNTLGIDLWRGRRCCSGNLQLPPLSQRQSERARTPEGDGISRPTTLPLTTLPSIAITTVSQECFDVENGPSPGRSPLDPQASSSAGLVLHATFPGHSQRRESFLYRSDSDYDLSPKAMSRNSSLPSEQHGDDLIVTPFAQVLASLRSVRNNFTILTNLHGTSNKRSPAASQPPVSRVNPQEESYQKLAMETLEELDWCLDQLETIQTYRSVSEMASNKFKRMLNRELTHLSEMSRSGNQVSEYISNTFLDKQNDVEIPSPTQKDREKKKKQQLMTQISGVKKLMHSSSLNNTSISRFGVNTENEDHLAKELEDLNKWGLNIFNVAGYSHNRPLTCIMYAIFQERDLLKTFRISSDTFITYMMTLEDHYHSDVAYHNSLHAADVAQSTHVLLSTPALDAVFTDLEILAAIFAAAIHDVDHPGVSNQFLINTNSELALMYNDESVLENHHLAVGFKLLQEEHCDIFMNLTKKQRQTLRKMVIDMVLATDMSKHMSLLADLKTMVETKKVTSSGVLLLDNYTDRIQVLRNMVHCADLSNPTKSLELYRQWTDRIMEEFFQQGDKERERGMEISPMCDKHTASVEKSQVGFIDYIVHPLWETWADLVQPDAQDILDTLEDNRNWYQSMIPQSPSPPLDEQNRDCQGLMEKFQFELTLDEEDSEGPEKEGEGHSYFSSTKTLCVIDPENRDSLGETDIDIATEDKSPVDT
# Sequence of Dual specificity protein kinase CLK4 (Homo sapiens) (Q9HAZ1 whole entry, looked up): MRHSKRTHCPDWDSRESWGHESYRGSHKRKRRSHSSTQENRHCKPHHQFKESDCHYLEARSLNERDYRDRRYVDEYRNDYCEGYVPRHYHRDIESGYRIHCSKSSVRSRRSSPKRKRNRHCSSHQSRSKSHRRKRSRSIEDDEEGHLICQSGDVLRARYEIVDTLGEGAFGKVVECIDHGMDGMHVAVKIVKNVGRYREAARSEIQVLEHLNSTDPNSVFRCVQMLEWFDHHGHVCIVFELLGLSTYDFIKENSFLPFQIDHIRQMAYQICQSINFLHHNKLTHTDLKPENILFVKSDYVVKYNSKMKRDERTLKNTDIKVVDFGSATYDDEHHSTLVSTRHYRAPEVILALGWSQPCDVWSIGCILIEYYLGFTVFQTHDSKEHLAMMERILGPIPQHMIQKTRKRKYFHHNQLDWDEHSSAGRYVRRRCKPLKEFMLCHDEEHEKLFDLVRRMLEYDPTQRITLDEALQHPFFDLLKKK
# Sequence of Lysosomal acid glucosylceramidase (Homo sapiens) (P04062 whole entry, looked up): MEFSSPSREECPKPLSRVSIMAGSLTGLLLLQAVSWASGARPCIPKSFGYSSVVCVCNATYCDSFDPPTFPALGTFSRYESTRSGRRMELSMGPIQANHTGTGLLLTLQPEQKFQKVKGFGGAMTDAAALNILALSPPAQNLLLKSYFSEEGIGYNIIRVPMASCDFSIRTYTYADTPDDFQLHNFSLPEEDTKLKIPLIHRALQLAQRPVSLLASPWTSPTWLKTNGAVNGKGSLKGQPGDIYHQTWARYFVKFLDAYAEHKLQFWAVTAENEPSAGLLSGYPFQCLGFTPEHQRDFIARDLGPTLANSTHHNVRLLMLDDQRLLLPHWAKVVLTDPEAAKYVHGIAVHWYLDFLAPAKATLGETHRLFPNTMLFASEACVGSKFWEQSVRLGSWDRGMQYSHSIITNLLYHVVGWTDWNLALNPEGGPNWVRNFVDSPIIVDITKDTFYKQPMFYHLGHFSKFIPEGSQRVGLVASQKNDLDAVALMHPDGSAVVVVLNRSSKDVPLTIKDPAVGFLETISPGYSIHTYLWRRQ
# Sequence of Cytochrome P450 2C19 (Homo sapiens) (P33261 whole entry, looked up): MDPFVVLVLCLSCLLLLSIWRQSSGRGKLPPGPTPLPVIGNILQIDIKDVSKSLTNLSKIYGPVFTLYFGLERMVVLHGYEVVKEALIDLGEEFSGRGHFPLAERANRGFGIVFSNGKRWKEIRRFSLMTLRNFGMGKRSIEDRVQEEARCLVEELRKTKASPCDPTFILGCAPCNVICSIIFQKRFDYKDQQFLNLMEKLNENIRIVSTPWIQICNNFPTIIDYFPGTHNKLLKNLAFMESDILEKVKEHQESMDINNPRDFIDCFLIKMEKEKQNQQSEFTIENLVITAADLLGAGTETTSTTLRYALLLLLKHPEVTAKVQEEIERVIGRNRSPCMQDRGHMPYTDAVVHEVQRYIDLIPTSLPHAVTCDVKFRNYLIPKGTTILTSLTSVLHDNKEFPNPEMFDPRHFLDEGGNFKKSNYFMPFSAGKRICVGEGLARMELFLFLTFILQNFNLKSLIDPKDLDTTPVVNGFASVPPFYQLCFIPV
Structure (SMILES),"activity change, negative = inhibition [1]",Potency [2],"activity change, negative = inhibition [3]",Potency [4],outcome [5],Potency [6],Potency [7],"activity change, negative = inhibition [8]","max response [8, 17] [%]","max response [8, 18] [%]",Potency [9],Potency [10],Potency [11],Potency [12],"activity, negative = inhibition [13]",Potency [14],Potency [15],Potency [16]
CN(C)c1ccc(-c2nc(NCCN3CCOCC3)c3ccccc3n2)cc1,1.67% (inactive),7.94 µM (active),-21.3% (inactive),> 46 µM (inactive),inactive,inactive,inactive,3.01% (inactive),9.82,10.9,inactive,inactive,inactive,,,,,
c1ncc(-c2ccoc2)c(NC2CC2)n1,16.6% (inactive),15.8 µM (active),5.32% (inactive),> 46 µM (inactive),inactive,inactive,inactive,3.62% (inactive),21.6,22.6,,28.2 µM (active),inactive,> 11.4 µM (inactive),4.55% (inactive),> 46 µM (inactive),7.94 µM (active),
N#Cc1cccc(-c2cncnc2NCc2cccs2)c1,-2.15% (inactive),1.58 µM (active),-0.972% (inactive),> 46 µM (inactive),inactive,,inactive,6.17% (inactive),15.7,18.5,inactive,inactive,inactive,> 11.4 µM (inactive),3.27% (inactive),> 46 µM (inactive),1.26 µM (active),7.94 µM (active)
